Assay results reported in the supplement of paper PMC3334620.
The full ranking holds about 33,000 sequences; the median of “E-score (-0.5 to 0.5)” is about -0.016, and the highest 2% start at about 0.3. For the sample, the highest values were picked, then their nearest neighbours and some sequences at random.

target: T1, Yer184c (UniProt P39961); experiment: PBM E-score (8-mer binding enrichment) (E-score (-0.5 to 0.5)); higher = stronger / more preferred TF binding; conditions: protein concentration: 100 nM; construct: GST-full length
T1 sequence: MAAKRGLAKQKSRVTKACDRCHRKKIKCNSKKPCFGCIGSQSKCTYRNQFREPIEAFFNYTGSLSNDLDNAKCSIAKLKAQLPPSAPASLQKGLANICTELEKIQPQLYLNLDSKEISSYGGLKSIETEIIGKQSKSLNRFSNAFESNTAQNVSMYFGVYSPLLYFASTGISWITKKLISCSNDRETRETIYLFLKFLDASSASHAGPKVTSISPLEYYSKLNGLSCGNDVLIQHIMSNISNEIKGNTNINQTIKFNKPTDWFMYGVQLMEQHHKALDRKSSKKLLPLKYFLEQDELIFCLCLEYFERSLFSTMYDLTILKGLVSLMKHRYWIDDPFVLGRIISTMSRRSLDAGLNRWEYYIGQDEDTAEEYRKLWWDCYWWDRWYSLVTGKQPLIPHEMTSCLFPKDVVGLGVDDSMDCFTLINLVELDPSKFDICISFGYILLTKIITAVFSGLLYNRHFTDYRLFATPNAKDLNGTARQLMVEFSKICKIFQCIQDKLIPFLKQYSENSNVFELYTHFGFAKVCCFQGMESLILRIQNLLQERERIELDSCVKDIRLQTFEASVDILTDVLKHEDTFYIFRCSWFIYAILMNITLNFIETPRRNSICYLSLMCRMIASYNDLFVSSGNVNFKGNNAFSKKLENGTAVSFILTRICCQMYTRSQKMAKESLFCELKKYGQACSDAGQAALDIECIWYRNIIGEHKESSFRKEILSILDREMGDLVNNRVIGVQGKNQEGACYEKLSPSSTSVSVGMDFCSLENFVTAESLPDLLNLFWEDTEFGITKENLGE
Protocol: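 Universal 'all 10-mer' protein binding microarrays (Agilent AMADID 015681) probed with GST-tagged S. cerevisiae TFs (full-length or DBD) made by in vitro transcription/translation (PURExpress), about 100-200 nM. Bound TF was detected with fluorescent anti-GST. Each ungapped 8-mer (which stands for itself and its reverse complement) is scored by the PBM enrichment score (E-score), a modified Wilcoxon-Mann-Whitney statistic from -0.5 to +0.5, computed with the Universal PBM Analysis Suite. Scale: above 0.35 generally sequence-specific binding.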

Sequence	PBM E-score
CACCCGGA	0.237
AATACCCG	0.104
ATATTTAA	0.306
ACTTCCGA	0.285
GGGAATCA	0.0818
ATTCCGTC	0.149
CAATTCCA	-0.0791
GGTCGGAA	0.225
TCGTGTCA	-0.0881
ATCCGCGC	0.141
GCTAGGAA	0.0829
TGTTAACA	0.111
GTCAAGAA	0.0525
TCGGATAA	0.379
ATCCGATG	0.327
ACCAGCTC	-0.141
ACGAAAAG	0.187
ACCCAACC	-0.191
AATAATTA	0.299
TATTCGCA	0.0122
CGGTAAAA	0.305
ACACGGAA	0.295
AAAGCCGA	0.174
GATGCCAA	-0.105
CTGCCGAC	0.0291

Sequence	PBM E-score
ACCCGAAT	0.104
ATTGTCCA	0.143
AGTTCCGC	0.305
TGGGAAAA	-0.0424
GACTTCCC	-0.0878
CTGCCTCC	-0.339
CCTCCTTA	-0.179
GATCGCAC	-0.0597
ACGGCCCA	-0.0167
GGTCTATA	-0.16
GCATTAAA	0.149
CGGCGAAG	0.205
TACGTCTA	-0.127
CATAATTA	0.233
ATACCGAT	0.11
GATTGATA	0.0572
CATTCGGA	0.338
AAGGCTGC	-0.0369
CGTCTACC	0.0232
AACATGGC	-0.317
GAGATTCC	0.0978
ACGCCGAG	0.328
AGGCTTCA	-0.108
AACCTCTT	0.178
ATTCTCGG	0.345

Sequence	PBM E-score
CCTCCGCA	-0.247
AAGCGCCT	-0.14
ATTTTCGA	0.121
AGTCCGGG	0.212
ACCGAATA	0.173
AATTATCA	0.221
AGGAAATA	0.249
TAGTATGA	0.129
GGCGGCGA	0.0554
CGGCCTTA	0.291
AGTCCGGA	0.429
CCCGGTAA	0.221
CCGCCGGC	0.442
TGCAAACA	-0.168
AAGGGCGA	-0.211
CATCAGAG	-0.0413
ATCCTATG	-0.0991
GATCCGGC	0.354
GTGCCAAA	-0.00899
TCGTACCA	0.099
GTAAAGAC	0.0705
GGGCGACC	-0.167
ACTTAACA	-0.00053
ATTGGCCA	-0.148
AAGATAGT	0.108

Sequence	PBM E-score
AAGCGCCG	0.373
GTGCCGGA	0.305
AGTATATC	0.155
GAATCGGC	0.254
TATAAATA	0.266
AGAGTAAC	0.0419
ACCGCGGC	0.344
ACTCGGCC	0.121
GTGCAGAA	0.0359
AACACCGC	-0.13
GATATACA	0.128
CTTGACAA	0.152
ATGCCGAA	0.408
AACAATAC	0.0929
CGGGAAGC	0.138
AAAATCCA	-0.0451
CGGTACCA	0.0778
AAGCACCA	-0.224
AGGGATGA	-0.133
TTAGGAAA	0.146
ATATGATA	0.325
CGGAGACC	0.0297
GCCGGAAC	0.403
CCCGGATA	0.286
CCGGTCCC	0.0884

Sequence	PBM E-score
CGGGGATC	0.0365
ATCCGTTA	0.367
ATTCGGTC	0.244
GAGTATGC	-0.00892
GTAATTAA	0.143
CCGGACTC	0.341
TATTCTAA	0.181
CGAACCCA	-0.0147
CCGGATTA	0.352
CTATCGGA	0.319
CGGAAACA	0.314
CCGAAAAC	0.243
AGCCATCG	-0.189
GAGTTAGC	-0.0328
GAGGAGCA	-0.0781
CCGGCTTA	0.33
AGGCTGAT	-0.161
GCGATCAC	-0.19
CACCATCC	-0.292
CCGCCGCG	0.172
CGAACTAC	0.0997
CGCCCGCA	-0.0897
CTTCAAGA	0.171
CCTGGAGA	-0.035
GAGCCGGA	0.328

Sequence	PBM E-score
AACCGGTG	0.214
CGGCGCCG	0.443
CCGGAACC	0.363
GGGATAAA	0.195
GATAATTA	0.318
GCCCGAAA	0.171
CTCCGGAG	0.416
CTAAAGGC	-0.0965
TCTCTTAA	0.126
CGGACAAA	0.353
CCCGAGGA	0.0175
ACCGGGAT	0.256
AATTATCC	0.116
CAAGCGCA	0.0414
ACCAAAGC	0.0124
GCGGTTGA	0.113
CTAGGCAC	-0.14
AACGCGGA	0.178
ATTGTTGA	0.141
ACTGGGCA	-0.199
CTAGTGAG	-0.0187
ACCGAGCC	0.221
TCGCTCAA	0.047
ACCGGATA	0.187
AAACGAGG	-0.124

Sequence	PBM E-score
CGTATAAC	0.106
CGTCCGGA	0.323
CGGATGGA	0.207
CTTTGCCA	0.034
CATGCGCC	-0.092
GCCGTAGA	0.322
ACAGGCCC	-0.349
AATGTCCG	0.283
AAAACCCG	0.163
CTGCAACA	0.152
TCTCCCAA	0.0611
GCTTGTCC	0.114
ATCAGGAT	0.115
ACGGACGA	0.237
AAGTATTC	0.0574
CCTGCGAG	0.00158
GCTTTCGA	-0.0696
ACGCCGTG	0.0103
CCGAACCC	0.0527
TCCCGGGA	0.337
GGACGCCC	-0.106
CTGTGTTC	0.093
CGTTCCGC	0.262
AGAGCCAT	-0.101
TACTGTCA	-0.0937

Sequence	PBM E-score
AGCTTTTC	0.0452
GACGGCAA	0.148
TAAACGGA	0.311
CAATTAAG	0.21
AACCGGTC	0.229
CCGGTCCG	0.338
AAAGTGCA	-0.0658
AGTCGCAA	-0.0383
CCCCGGAC	0.0445
CGCGGGGA	0.125
CTCGGCGC	0.357
TCAGGAAA	0.112
CTCGGCTC	0.237
AGAGGGGA	-0.286
ATATCCGC	0.178
ACGGCAGG	-0.117
TCCTTACA	-0.0191
TCGGCTCA	0.2
AGCCGAAT	0.392
ATTCGGAC	0.349
AGTATATA	0.334
CGGGTTCC	0.246
AAAGCCGC	0.188
GCCGGTAA	0.346
CCCCAGGG	-0.297

Sequence	PBM E-score
CCATTAAG	-0.0869
TCGGTTAA	0.333
GCATTCCC	-0.182
TGGATAAA	0.18
AATTCCGG	0.387
AACATCCG	0.381
GCCGCGCA	0.0353
AGAGAACG	0.0412
CAACCGCA	0.0386
ACCGCTCG	-0.135
GGACTGCC	-0.102
AAATGCCC	-0.175
ATTGTCCC	-0.0916
ATAATTAG	0.203
CCGATGCA	0.157
CCCACGAC	-0.199
TTACCGAA	0.336
GCGGCTCA	0.2
AGTTGACA	0.0221
AACTGCTC	-0.0494
AGCCGGCT	0.36
